In ChEMBL document CHEMBL1157539, “Thousands of chemical starting points for antimalarial lead identification” (Nature, 2010):

Legend:
Type in all cases: functional
Plasmodium falciparum [1] = test: GSK_TCMDC: Inhibition of Plasmodium falciparum 3D7 in whole red blood cells, using parasite LDH activity as an index of growth. Test compounds present at 2uM
Plasmodium falciparum [2] = test: GSK_TCMDC: Inhibition of Plasmodium falciparum Dd2 in whole red blood cells, using parasite LDH activity as an index of growth. Test compounds present at 2uM
HepG2 = test: GSK_TCMDC: Percent inhibition of human HepG2 cell line. Test compounds present at 10uM.

`N#Cc1ccc(CN2CCC(Oc3ccc(NC(=O)c4cccs4)cc3Cl)C2)cc1.O=C(O)C(F)(F)F` (centres undefined) showed an Inhibition (Plasmodium falciparum [1]) of 96%, an Inhibition (Plasmodium falciparum [2]) of 95% and an Inhibition (HepG2) of 31%.
`Cc1noc(C)c1-c1ccc2c(Nc3cccc4c3-c3ccccc3C4=O)c(C(=O)NCc3ccccc3I)cnc2c1` was tested, and the Inhibition (Plasmodium falciparum [1]) was 99%, the Inhibition (Plasmodium falciparum [2]) was 99% and the Inhibition (HepG2) was 27%.
`Nc1ncc(-c2cc3ccccc3o2)c(N)n1` showed an Inhibition (Plasmodium falciparum [1]) of 81%, an Inhibition (Plasmodium falciparum [2]) of 2% and an Inhibition (HepG2) of 0%.
With `O=C(N[C@H]1CCN(Cc2ccc(OC3CCN(Cc4ccccc4)CC3)cc2)C1)c1ccc(Cl)c(Cl)c1.O=C(O)C(F)(F)F` the Inhibition (Plasmodium falciparum [1]) was 90%, the Inhibition (Plasmodium falciparum [2]) was 6% and the Inhibition (HepG2) was 37%.
For `Cc1cc(C(F)(F)F)n2nc(C(=O)N(C)Cc3cncn3Cc3ccc(F)cc3)cc2n1`, the Inhibition (Plasmodium falciparum [1]) was 100%, the Inhibition (Plasmodium falciparum [2]) was 96% and the Inhibition (HepG2) was 0%.
Work on `CSc1cccc(NC(=O)Nc2ccc(I)c(OCCN(C)C)c2)c1` yielded an Inhibition (Plasmodium falciparum [1]) of 97%, an Inhibition (Plasmodium falciparum [2]) of 19% and an Inhibition (HepG2) of 14%.
Work on `O=C(Nc1nc2cc(S(=O)(=O)NCCc3cccc(F)c3)ccc2n1CCCn1ccnc1)c1ccc(Cl)cc1.O=C(O)C(F)(F)F` yielded an Inhibition (Plasmodium falciparum [1]) of 90%, an Inhibition (Plasmodium falciparum [2]) of 8% and an Inhibition (HepG2) of 0%.
Work on `Cc1cccc2nc(-c3ccc(-c4cccc(CN5CCC(N)C5)c4)s3)[nH]c12.O=C(O)C(F)(F)F` (centres undefined) yielded an Inhibition (Plasmodium falciparum [1]) of 95%, an Inhibition (Plasmodium falciparum [2]) of 78% and an Inhibition (HepG2) of 16%.
Compound `COc1cc(OC)nc(-c2cccc(NC(=O)c3ccc4c(=O)n(CCN5CCCCC5)cnc4c3)c2)n1` has an Inhibition (Plasmodium falciparum [1]) of 100%, an Inhibition (Plasmodium falciparum [2]) of 86% and an Inhibition (HepG2) of 11%.
For `CCn1c(-c2nonc2N)nc2c(-c3cccc(Cl)c3)ncc(OCCCNCc3cnc(C)nc3N)c21.O=C(O)C(F)(F)F`, the Inhibition (Plasmodium falciparum [1]) was 93%, the Inhibition (Plasmodium falciparum [2]) was 48% and the Inhibition (HepG2) was 21%.
With `CN(C)C(S)=NN=Cc1cccc(O)c1O` the Inhibition (Plasmodium falciparum [1]) was 91%, the Inhibition (Plasmodium falciparum [2]) was 55% and the Inhibition (HepG2) was 11%.
With `NS(=O)(=O)CCc1cccc(Nc2nccc(-c3c(-c4cccc(NC(=O)c5c(F)cccc5F)c4)nn4ccccc34)n2)c1` the Inhibition (Plasmodium falciparum [1]) was 98%, the Inhibition (Plasmodium falciparum [2]) was 97% and the Inhibition (HepG2) was 84%.
Compound `CCOc1cc(Cc2cnc(N)nc2N)cc(OCC)c1-n1cccc1` [EPIROPRIM] has an Inhibition (Plasmodium falciparum [1]) of 98%, an Inhibition (Plasmodium falciparum [2]) of 0% and an Inhibition (HepG2) of 0%.
`Cc1ccc(NC(=O)c2ccc(C(=O)NC3CCN(CC4CCCCC4)CC3)cc2)cc1.O=C(O)C(F)(F)F` showed an Inhibition (Plasmodium falciparum [1]) of 93%, an Inhibition (Plasmodium falciparum [2]) of 0% and an Inhibition (HepG2) of 36%.
Compound `CCOC(=O)c1ccc(-n2c(C)cc(C=C3SC(=Nc4ccccc4)N(C4CCCC4)C3=O)c2C)cc1` has an Inhibition (Plasmodium falciparum [1]) of 98%, an Inhibition (Plasmodium falciparum [2]) of 61% and an Inhibition (HepG2) of 2%.
Work on `Cc1ccc(S(=O)(=O)n2nccc2-c2c(-c3ccc(Cl)cc3)noc2C)cc1` yielded an Inhibition (Plasmodium falciparum [1]) of 97%, an Inhibition (Plasmodium falciparum [2]) of 97% and an Inhibition (HepG2) of 0%.
`Cc1c(Cl)ccc2sc(N3CCN(C(=O)c4ccc([N+](=O)[O-])o4)CC3)nc12` showed an Inhibition (Plasmodium falciparum [1]) of 96%, an Inhibition (Plasmodium falciparum [2]) of 93% and an Inhibition (HepG2) of 0%.
`COc1ccc2nccc([C@@H](O)CN3CCC(NC(=O)/C(=C/c4ccccc4)c4ccc(-c5ccccc5)cc4)CC3)c2c1` was tested, and the Inhibition (Plasmodium falciparum [1]) was 94%, the Inhibition (Plasmodium falciparum [2]) was 38% and the Inhibition (HepG2) was 4%.
In the case of `O=C(NCCCCN1CCN(CC=Cc2ccccc2)CC1)c1ccc(NC(=O)c2cc(Cl)cc(Cl)c2)cc1`, the Inhibition (Plasmodium falciparum [1]) is reported as 100%, the Inhibition (Plasmodium falciparum [2]) is reported as 63% and the Inhibition (HepG2) is reported as 26%.
`COc1cc2nc(N3CCN(C(=O)c4ccc(N(C(=O)OC(C)(C)C)C(=O)OC(C)(C)C)cc4)CC3)nc(N)c2cc1OC` gave an Inhibition (Plasmodium falciparum [1]) of 96%, an Inhibition (Plasmodium falciparum [2]) of 19% and an Inhibition (HepG2) of 12%.
Compound `FC(F)(F)c1ccc2[nH]c(-c3ccc(-c4cccc(CNCC5CCCO5)c4)s3)nc2c1.O=C(O)C(F)(F)F` (centres undefined) has an Inhibition (Plasmodium falciparum [1]) of 99%, an Inhibition (Plasmodium falciparum [2]) of 99% and an Inhibition (HepG2) of 37%.
`Cc1ccc(-n2c(=O)c3c(n4c(SC(C)C)nnc24)-c2ccccc2CC32CCCCC2)cc1` showed an Inhibition (Plasmodium falciparum [1]) of 95%, an Inhibition (Plasmodium falciparum [2]) of 88% and an Inhibition (HepG2) of 8%.
For `Cc1cc(Nc2cccc(C(F)(F)F)c2)nc(NCc2ccccc2)n1`, the Inhibition (Plasmodium falciparum [1]) was 100%, the Inhibition (Plasmodium falciparum [2]) was 95% and the Inhibition (HepG2) was 17%.
In the case of `Cl.O=C1CSc2ccc(CNC3CCN(CCc4c(F)cnc5ccc(F)cc45)CC3)nc2N1`, the Inhibition (Plasmodium falciparum [1]) is reported as 97%, the Inhibition (Plasmodium falciparum [2]) is reported as 16% and the Inhibition (HepG2) is reported as 13%.
`Nc1ncnc2c1ncn2C(CO)Cc1ccc(O)cc1` (centres undefined) gave an Inhibition (Plasmodium falciparum [1]) of 93%, an Inhibition (Plasmodium falciparum [2]) of 0% and an Inhibition (HepG2) of 0%.
`c1ccc(COc2ccc(Nc3ncnc4cnc(-c5ccc(CNc6cccnc6)o5)cc34)cc2)cc1` showed an Inhibition (Plasmodium falciparum [1]) of 96%, an Inhibition (Plasmodium falciparum [2]) of 19% and an Inhibition (HepG2) of 2%.
`O=C(Nc1ccc(SC(F)(F)F)cc1)Nc1ccc(Cl)c(Cl)c1` gave an Inhibition (Plasmodium falciparum [1]) of 98%, an Inhibition (Plasmodium falciparum [2]) of 99% and an Inhibition (HepG2) of 15%.
`COc1cccc(CNc2noc(-c3c(-c4ccccc4)noc3C)n2)c1OC` showed an Inhibition (Plasmodium falciparum [1]) of 97%, an Inhibition (Plasmodium falciparum [2]) of 86% and an Inhibition (HepG2) of 0%.
